RE007 growth inh: less growth of the S. pombe RE007 Vpr strain | S. pombe RE007 Vpr strain, BacTiter-Glo ATP luminescence, 24 h | Potency, µM (titrated, usually from 92.2 µM), inactives show top-dose activity change, negative = less growth, hits mostly inhibitors | actives 0.21% (n = 360,000); active = well fitted falling curve with a large enough effect; inconclusive = small, poorly fitted or top-dose-only effect; inactive = no such curve, though single readings can be large or run the other way; also: % is scaled to controls: 0 for no effect and ±100 for the full control effect; nearly all actives have a fitted effect of over 50% in size
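Fission yeast RE007 carrying one integrated HIV-1 vpr copy, seeded at OD 0.01 in PMG+AL medium with 23 nL pinned compound. Grown 24 h at 30 degrees; viability read by BacTiter-Glo luminescence after 5 min.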
Sm TGR block: S. mansoni TGR enzyme inhibition; Q962Y6; purified TGR, DTNB reduction, TNB absorbance 405 nm; Potency, µM (highest dose often 114 µM), without a hit: at the top dose activity change, negative = inhibition, hits mostly inhibitors; actives 3% (n = 360,000); AID 485364; also: % is scaled to controls: 0 for no effect and ±100 for the full control effect; nearly all actives have a fitted effect of over 60% in size
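Kinetic colorimetric format: TGR-catalysed, NADPH-driven DTNB reduction monitored via TNB absorbance. Enzyme dispensed at 20 nM; compound exposure 15 min at room temperature before reaction start.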
TbPYK inhibitor: T. brucei pyruvate kinase inhibition. Q57TT1. TbPYK enzyme, Kinase-Glo Plus ATP luminescence, 45 min. Potency, µM (doses to about 76.8 µM), without a hit: top-dose activity, negative = inhibition, most hits filed as inhibitors. actives 0.12% (n = 410,000). AID 624173; also: % is scaled to controls: 0 for no effect and ±100 for the full control effect; nearly all actives have a fitted effect of over 50% in size
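Activity of T. brucei pyruvate kinase was followed by Kinase-Glo Plus luminescence after the enzyme reacted 45 min at room temperature with 130 uM ADP (final) and substrate. Test compounds were added before ADP at multiple concentrations.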
AmpC inh detg: blocks E. coli AmpC beta-lactamase in detergent assay; P00811; AmpC hydrolysis of nitrocefin, absorbance 480 nm, 0.01% Triton; Potency, µM (titrated, usually from 114 µM), inactives show at the highest dose activity change, negative = inhibition, most hits filed as inhibitors; actives 0.041% (n = 370,000); AID 485294;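 also: 0% = no-compound wells and -100% = no-enzyme wells; nearly all actives have a fitted effect of over 25% in size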
Target sequence (P00811 whole entry, looked up): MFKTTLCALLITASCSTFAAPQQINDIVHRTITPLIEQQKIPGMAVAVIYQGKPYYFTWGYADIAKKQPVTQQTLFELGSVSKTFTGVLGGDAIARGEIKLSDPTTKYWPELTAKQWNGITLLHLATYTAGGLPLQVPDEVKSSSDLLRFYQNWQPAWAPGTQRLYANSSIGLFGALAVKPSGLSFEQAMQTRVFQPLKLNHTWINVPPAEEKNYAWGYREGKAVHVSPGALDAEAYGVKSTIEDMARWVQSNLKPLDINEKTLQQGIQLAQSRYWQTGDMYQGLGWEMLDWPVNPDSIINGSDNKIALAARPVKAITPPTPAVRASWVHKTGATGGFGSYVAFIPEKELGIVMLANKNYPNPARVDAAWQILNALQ
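AmpC (5.3 nM in the dispensed reagent) in 20 mM phosphate pH 7.0 with 0.01% (detergent screen) or 0.0001% Triton X-100 was preincubated with compounds for 15 min at room temperature. Nitrocefin was then added from an 800 uM solution, and hydrolysis was followed at 480 nm.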
AmpC inh no detg: blocks E. coli AmpC beta-lactamase in detergent-free assay; P00811; AmpC nitrocefin hydrolysis, absorbance 480 nm, 0.0001% Triton; Potency, µM (series often up to 57.1 µM), for the others: at the highest dose activity change, negative = inhibition, actives largely listed as inhibitors; actives 0.52% (n = 330,000); AID 485341;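 also: plate controls were no compound for no effect and no enzyme for full effect; nearly all actives have a fitted effect of over 20% in size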
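20 mM phosphate pH 7.0 + 0.01% (detergent screen) or 0.0001% Triton X-100; 5.3 nM AmpC reagent; cpd preinc 15 min RT; nitrocefin (800 uM stock) to start; A480 q20 s × 4 min; Activity was normalised to no-enzyme and no-compound control wells.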
SARS PLP yeast: blocks SARS-CoV papain-like protease in a yeast assay; S. cerevisiae expressing SARS-CoV PLpro, growth rescue; Potency, µM (top dose mostly 32.9 µM), for the others: at the top dose activity, positive = growth rescue, most hits filed as activators; actives 0.19% (n = 330,000); AID 485353; calls by dose curve; also: 0% is about no effect; nearly all actives have a fitted effect of over 55% in size
Numbers without * were called inactive; u = inconclusive; x = no result shown; [ ] = another dose, or the depositor's remark. Only some compounds are listed: those with a hit (about 3.3% of all), similar ones and a draw of the others. Unless noted, calls follow the shape of the dose curve; as a rule, active = well fitted curve in the direction sought with a large enough effect; inconclusive = small, poorly fitted or top-dose-only effect, or another doubt; inactive = no such curve, though single readings can be large; an effect the other way counts as inactive or inconclusive. Potency is read from the fitted curve at half-maximal effect.

SMILES	RE007 growth inh	Sm TGR block	TbPYK inhibitor	AmpC inh detg	AmpC inh no detg	SARS PLP yeast
CCOC(=O)N1CCC2(CC1)OC(=O)C(C)=C2C(=O)NCc1ccccc1OC	x	-3.2%	-1.5%[15.4 µM]	16.1%	x	x
Cc1ccc(S(=O)(=O)N(C)C)cc1NC(=S)Nc1cccc2ccccc12	0.3%	15.8µM*	-4.6%	-2.2%	-33.9%	-0.2%
CN(C)CCCOC(=O)c1cc2ccccc2o1	-23.1%	u	-1.1%	3.0%	-12.0%	-2.3%
O=C(c1ccccc1)C1CN(Cc2ccccc2)CCC1(O)c1ccccc1 (stereo not given)	-24.4%	u	4.6%	1.3%	-17.1%	0.1%
CCc1cc(C(c2ccc(F)cc2)N2CCOCC2)c(NC(=O)c2ccccc2)s1 (stereo not given)	11.3%	3.98µM*	3.0%	1.0%	-31.2%	-1.8%
O=C(O)c1cc(Nc2cc(Cl)c3nonc3c2[N+](=O)[O-])ccc1O	-19.2%	0.1µM*	-11.8%	-9.2%	-20.8%	2.7%
Cc1cccc(N2C(=O)CC(N3CCN(Cc4ccc(Cl)cc4)CC3)C2=O)c1 (stereo not given)	u	44.7µM*	-6.3%	2.5%	-10.4%	-4.6%
Cc1ccc(CNC(=O)Cn2ccc3ccccc3c2=O)o1	6.2%	31.6µM*	0.0%	-10.5%	-12.8%	1.5%
CC(C)(C)c1cc(CNC2CS(=O)(=O)C[C@@H]2O)cc(C(C)(C)C)c1O (stereo not given in full)	-17.4%	1.58µM*	-7.0%	-4.9%	12.1%	-16.1%
Cc1ccc(CSc2nc3ccncc3n2CC(=O)Nc2cc(C)cc(C)c2)cc1	-5.6%	-11.4%	2.7%	-6.9%	7.08µM*	8.0%
CCCCc1c(-c2cccc(Cl)c2)ncn1CCc1ccccc1OC	44.7µM*	x	7.8%	x	x	x
COCCCNC(=O)c1ccc([N+](=O)[O-])cc1	2.6%	-2.2%	-6.4%	-3.0%	8.4%	-2.2%
Cc1ccc(-c2cc(C(=O)OCC(=O)N(C)C3CCS(=O)(=O)C3)c3ccccc3n2)c(C)c1 (stereo not given)	-6.1%	5.6%	-5.3%	3.9%	196.1%	-1.5%
Cc1sc2ncn(CC(=O)Nc3cccc(C(F)(F)F)c3)c(=O)c2c1S(=O)(=O)N1CCC(C)CC1	x	2.0%	2.8%	-4.7%	x	x
Cc1cccc(-n2ccnc2SCC(=O)Nc2nnc(C)s2)c1	-6.5%	0.9%	-12.9%	u	-17.5%	6.1%
O=C1COc2ccc(C(=O)CCl)cc2N1	5.8%	3.55µM*	-1.3%	-4.7%	-9.6%	16.4%
Cc1ccc(N2C(=O)NC(=O)/C(=C\c3ccc(N4CCOCC4)cc3)C2=O)cc1	18.1%	u	u	-3.1%	-34.7%	19.5%
Cc1cc(F)ccc1NC(=O)CN1C(=O)CCc2cc(S(=O)(=O)N3CCOCC3)ccc21	x	7.4%	2.2%	11.0%	x	x
O=C(CC(Nc1ccccc1)C(=O)O)c1ccccc1 (stereo not given)	2.7%	2.24µM*	-23.6%	u	-27.5%	3.9%
COc1ccc(C2CC(c3ccccc3)=NN2C(=S)Nc2ccccc2)cc1 (stereo not given)	20.2%	-0.4%	-0.9%	-1.5%	-35.8%	2.9%
CCOC(=O)CCC(=O)NCc1ccc2[nH]c(C)cc2c1	3.1%	50.1µM*	4.3%	u	-20.9%	-14.4%
Cc1ccc(C(=O)N(Cc2nnc(-c3ccccc3Cl)o2)C2CC2)o1	15.1%	x	-2.6%	x	x	x
Cn1c(O)c(/C=C2\N=c3ccccc3=C2CCNC(=S)NC2CC2)c(=O)n(C)c1=O	-7.9%	5.62µM*	u	-9.9%	49.2%	-1.7%
CSCCC(NC(=O)c1ccccc1)C(=O)OCC(=O)Nc1ccc(C)c(Cl)c1 (stereo not given)	-9.4%	-0.1%	-14.2%	2.1%	10.3%	-36.4%
Cc1cc(F)ccc1NC(=O)c1csc2c1CCC(C)C2 (stereo not given)	x	-1.2%	-7.8%	-1.9%	x	x
SMILES	RE007 growth inh	Sm TGR block	TbPYK inhibitor	AmpC inh detg	AmpC inh no detg	SARS PLP yeast
CCc1cc(C(=O)Cc2cnn(-c3ccccc3)c2)c(O)cc1O	0.2%	-7.8%	-0.1%	-1.4%	-51.2%	3.3%
O=C(NC(=S)Nc1ccc2c(c1)OCCO2)c1ccc(F)cc1Cl	-5.3%	u	-2.9%	79.4µM*	-9.7%	6.2%
CCOC(=O)c1c(-c2ccccc2)csc1NC(=O)c1nc(SCC)ncc1Cl	x	-0.8%	-5.5%	11.5%	x	x
CCCCN(C)CCNC(=O)c1c2c(nc3ccccc13)C(=O)N(C1CCCCC1)C2	x	0.5%	-0.2%	-4.5%	x	x
COc1ccc(-c2noc(-c3ccc(N4CCCC4)c([N+](=O)[O-])c3)n2)cc1	x	3.1%	1.9%	14.4%	x	x
COc1ccc2[nH]c3c4c(ccc3c2c1)C(=O)C=CC4=O	8.7%	0.708µM*	u	2.6%	-34.5%	-5.3%
CCCCN1C(=O)C(O)(CC(=O)c2ccc(C(C)(C)C)cc2)c2ccccc21 (stereo not given)	x	1.1%	-4.8%	2.1%	x	x
CN(CC(=O)Nc1ccc(N2CCOCC2)cc1)C(=O)CCc1ccccc1Cl	-4.7%	35.5µM*	-1.0%	-19.2%	22.5%	5.0%
COc1ccc(S(=O)(=O)n2nc(-c3cc(OC)c(OC)c(OC)c3)cc2N)cc1OC	3.4%	9.3%	-5.7%	-6.9%	50.2%	-23.1%
Cn1nnnc1SCC(=O)Nc1ccc(Br)cc1Cl	-21.6%	28.2µM*	-11.4%	u	-14.5%	-18.2%
O=C(Nc1cccnc1)Nc1cccc(F)c1	24.3%	-19.8%	4.0%	4.6%	-30.1%	-3.7%
O=[N+]([O-])c1ccc(NC(=S)NCCc2ccc(Cl)cc2)cc1	u	u	-6.3%	0.3%	0.141µM*	-29.5%
Cc1cccc(C)c1NC(=O)CSc1nnc(-c2ccncc2)n1Cc1ccco1	11.5%	8.1%[11.4 µM]	2.3%	-15.2%	6.0%	4.4%
O=C(COC(=O)/C=C/c1ccco1)NCCc1ccccc1	15.8%	22.4µM*	-4.0%	u	-28.2%[11.4 µM]	-0.9%
Cc1ccc(NC(=O)Cn2c(CCC(=O)O)ccc2-c2cccs2)cc1	-6.9%	25.1µM*	-4.5%	u	-54.4%	-2.8%
CC(=O)N(C1=C(N2CCOCC2)C(=O)c2ccccc2C1=O)c1ccc(C(=O)O)cc1	-28.8%	2.82µM*	-9.0%	7.8%	-19.9%	0.0%
Cc1cccn2c(=O)c3cc(C(=O)NC4CCCCCC4)sc3nc12	0.0%	35.5µM*	-1.9%	0.0%	-9.5%	0.9%
Cn1c(=O)c2sccc2n2c(CCC(=O)N3CCN(c4ccc(F)cc4)CC3)nnc12	x	-2.0%	x	4.3%	x	x
COc1ccc(C2/C=C\CN(C(=O)c3ccccc3)[C@H](Cc3ccccc3)C(=O)N2Cc2ccc(F)cc2)cc1 (stereo not given in full)	-12.3%	4.3%	-8.1%	1.6%	-11.7%	-0.5%
Cn1c(SCc2cc(=O)n3cc(Br)ccc3n2)nnc1C1COc2ccccc2O1 (stereo not given)	0.5%	3.1%[11.4 µM]	-15.4%	-18.6%	13.7%	-5.1%

Screening results (PubChem)
